Results on seven compounds are retold here after PubChem BioAssay (NCATS).

In experiment [1] the target is Lysosomal acid glucosylceramidase (Homo sapiens) (UniProt P04062). The experiment can be described thus: Glucocerebrosidase-p2 (AID 348; in the data active means potency below about 10 µM; further: potency means the concentration at half of the fitted maximal effect). To be noted: purified GBA, blue fluorogenic substrate, 40 min. In a few lines: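 Compounds titrated from 0.6 nM upwards against 0.2 nM enzyme in pH 5.9 citric acid/KH2PO4, taurocholate, tween-20; blue fluorogenic substrate 80 uM, 40 min room temperature, stopped and read Ex 365/Em 440 for AC50.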

Experiment [2] addresses Cytochrome P450 1A2 (Homo sapiens) (UniProt P05177). The experiment can be described thus: p450-cyp1a2 (AID 410; calls by dose curve; further: potency means the concentration at half of the fitted maximal effect;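 on activity change, negative = inhibition: -100% = full effect of reference inhibitor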). To be noted: recombinant CYP1A2, luciferin-ME demethylation, luminescence; series mostly up to 57 µM. In a few lines:
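Luminescent readout of luciferin formed from Luciferin-ME by human CYP1A2; data normalized against complete inhibition by 57 uM furafylline. Enzyme 20nM, substrate 100uM at Km, 100mM KPO4 buffer, 60 min reaction at room temperature.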

Experiment [3] has as its target Glucocorticoid receptor (Homo sapiens) (UniProt P04150). The experiment can be described thus: GR-GFP Redistribution (AID 450;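 active means compounds whose dose series gives a full or clear partial fitted curve of increased nuclear translocation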; further: potency means the concentration at half of the fitted maximal effect). To be noted: U2OS GR-GFP nuclear translocation, laser cytometry, 2 h.
For experiment [4] the target is unchanged. The experiment can be described thus: GR-EFC Redistribution (AID 451; calls by dose curve; further: potency means the concentration at half of the fitted maximal effect). To be noted: CHO-K1 GR-EFC translocation, beta-gal luminescence, 2 h. In a few lines:
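CHO-K1 cells expressing nuclear EA and GR-ED fragments of b-gal; compounds titrated up to 46 uM final, 2 h at 37 C. GR nuclear translocation read as complemented b-gal luminescence after 1 h RT detection.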

Experiment [5] addresses Mitogen-activated protein kinase 10 (Mus musculus) (UniProt Q61831). The experiment can be described thus: JNK3 AlphaScreen Assay (AID 530; active means well fitted curve in either direction with a large enough effect, not every such curve was filed as active;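 further: kinase came from lysate of stimulated human HepG2 cells; signal reports phosphorylation of biotinylated GST-cJun 1-79 at Ser73 with 10 µM ATP; on the % scale 0 is the no-effect control and ±100 the full control effect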). Conditions: JNK3 lysate, c-Jun phosphorylation; series mostly up to 57.1 µM. In a few lines:
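Pre-activated (IL-1β/TNFα) JNK3 in HepG2 lysates phosphorylates biotin-GST-cJun(1-79), 10 uM ATP; anti-phospho-cJun(Ser73) AlphaScreen read at room temperature, pH 7.6 Tris buffer. Compounds pre-incubated 15 min as titrations.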
In general terms: Alpha assays give light when donor and acceptor beads are brought close together.

Experiment [6] has as its target 3',5'-cyclic-AMP phosphodiesterase 4B (Homo sapiens) (UniProt Q07343). The experiment can be described thus: qHTS Assay for Inhibitors of PDE-IV (AID 607; active means well fitted activation curve with a large enough effect in the main read-out, with a control signal flat, not every such curve was filed as active; further: % of control where 0% means no effect). To be noted: HEK293 ACTOne CNG channel cells, membrane potential fluorescence; series mostly up to 22.9 µM. In a few lines: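 Live HEK293 cells with a modified cyclic nucleotide-gated (CNG) channel report intracellular cAMP via membrane-potential dye fluorescence (ex 535/em 590 nm). Endogenous PDE-IV was targeted. Compounds were tested at up to 22.9 uM final; RO 20-1724 100 uM served as control.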
On the technique in general: In qHTS, concentration-response curves come from the screen itself.

In experiment [7] the target is Cytochrome P450 3A4 (Homo sapiens) (UniProt P08684). The experiment can be described thus: qHTS Assay for Activators of Cytochrome P450 3A4 (AID 885). Further: nearly all actives have a fitted effect of over 65% in size. Conditions: recombinant CYP3A4, Luciferin-PPXE luminescence, 60 min; series mostly up to 57.1 µM. In a few lines: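 Quantitative HTS format: compounds preincubated with 20nM human CYP3A4 and Luciferin-PPXE substrate at KM, reaction started by NADPH regeneration, stopped after 60 min, luciferase luminescence read 20 min later.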

Experiment [8] in a line: qHTS Assay for Lipid Storage Modulators (AID 1519; calls by dose curve; on activity change, negative = inhibition: on the % scale 0 is the no-effect control and ±100 the full control effect). To be noted: Drosophila S3 cells, BODIPY lipid droplet/cell ratio, laser cytometry, cells loaded with oleic acid; for activity change, negative = inhibition: at 57.5 µM (top of the series). In a few lines:
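Cells seeded at 5,000 per well were treated with compounds over a concentration series and loaded with oleic acid (400 uM, as added). Lipid droplet fluorescence (488 nm excitation, 500-530 nm channel) was read by laser-scanning cytometry and normalized to 20 uM Triacsin C.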

Experiment [9] is described as follows: Primary qHTS for small molecule stabilizers of the endoplasmic reticulum resident proteome: Secreted ER Calcium Modulated Protein (SERCaMP) assay (AID 1508630). Further: on the % scale 0 is the no-effect control and ±100 the full control effect. Conditions: SH-SY5Y GLuc-SERCaMP (Gaussia luciferase released on ER calcium loss) secretion, thapsigargin, luminescence; series mostly up to 38.4 µM. In a few lines:
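GLuc-SERCaMP-expressing SH-SY5Y cells, pretreated 16 h with compound, are challenged with thapsigargin to empty ER calcium stores; after 4 h, coelenterazine is added directly to the medium and luminescence is imaged.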

Experiment [10] deals with Cytochrome P450 2C19 (Homo sapiens) (UniProt P33261). The experiment can be described thus: qHTS Assay for Inhibitors and Substrates of Cytochrome P450 2C19 (AID 899). Further: potency means the concentration at half of the fitted maximal effect; nearly all actives have a fitted effect of over 60% in size. Conditions: recombinant CYP2C19, luciferin-H EGE luminescence; series mostly up to 57.1 µM. In a few lines: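 Signal comes from luciferase acting on luciferin released by CYP2C19-mediated hydroxylation of Luciferin-H EGE, 10uM (KM). Assay mix: 5nM enzyme, 50mM KPO4; 60 min at 37C with NADPH regeneration. Data normalized against 57uM ketoconazole.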

Experiment [11] is described as follows: Confirmation and Secondary Assay for Modulators of Hemoglobin Beta Chain Splicing at IVS2 654 locus (AID 910).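 Further: HeLa cells stably carrying EGFP split by mutant beta-globin IVS2-654 intron; % of control where 0% means no effect.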 To be noted: HeLa EGFP-654 splicing reporter, GFP fluorescence, 48 h; series mostly up to 38.3 µM. In a few lines: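 HeLa cells stably expressing EGFP interrupted by β-globin IVS2-654 intron, seeded overnight in Opti-MEM/2% FCS, then treated 2 days at 37 °C. Restored splicing read as total peak GFP intensity per well by laser scanning cytometry (488 nm excitation, 500–520 nm emission); 500 nM antisense PNA as control.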

Experiment [12] in a line: qHTS Assay for Identification of Small Molecule Agonists for Hypoxia Response Element Signaling Pathway (AID 914; active means well fitted activation curve with a large enough effect in the signal ratio, with a control signal flat, not every such curve was filed as active; the % refers to the signal ratio; further: potency means the concentration at half of the fitted maximal effect). To be noted: ME-180 HRE-bla reporter, beta-lactamase ratio, CoCl2, 17 h; activation: stronger effect = higher value. In a few lines: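 Positive modulation of EC50 CoCl2-induced hypoxia response element signaling is measured in ME-180 cells with a beta-lactamase reporter. Compounds are titrated, incubation runs 17 hours, and %Activity derives from the blue/green ratio.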

Experiment [13] can be described thus: Confirmation and Secondary Assay for Modulators of Hemoglobin Beta Chain Splicing at IVS2 705 locus (AID 930).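 Further: HeLa cells stably expressing the EGFP-705 splicing reporter; GFP fluorescence per well restored by corrected splicing of the IVS2-705 intron in EGFP; % of control where 0% means no effect.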 Conditions: HeLa EGFP-705 splicing reporter, GFP fluorescence, 48 h; series mostly up to 38.3 µM. In a few lines: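 First, HeLa EGFP-705 cells are seeded at 500/well in Optimem with 2% FCS and left overnight. Next, compound or DMSO is added for 2 days. Finally wells are laser-scanned and total peak GFP intensity scored.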

Experiment [14] is described as follows: Stat Signaling Pathway (AID 446; active means well fitted curve in either direction with a large enough effect, not every such curve was filed as active;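 further: ME-180 cervical cancer cells given 40 pM IL-6 alongside compound; SIE-controlled beta-lactamase reporter measured as 460/530 nm FRET emission ratio; on the % scale 0 is the no-effect control and ±100 the full control effect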). To be noted: ME-180 (cervical carcinoma) SIE beta-lactamase reporter, IL-6 stimulated, 5 h; at 7.69 µM (top of the series) unless noted. In a few lines:
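IL-6/STAT signaling read in ME-180 cells via an SIE beta-lactamase reporter. Stimulus was 40 pM IL-6 (its AC50) for 5 hrs, so both activation and inhibition register.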

Experiment [15] deals with Ubiquitin carboxyl-terminal hydrolase 1 (Homo sapiens) (UniProt O94782). The experiment can be described thus: Inhibitors of USP1/UAF1: Pilot qHTS (AID 504865).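 Further: rhodamine fluorescence freed from ubiquitin-rhodamine substrate followed over time; top concentration of the series differs between compounds; on the % scale 0 is the no-effect control and ±100 the full control effect; nearly all actives have a fitted effect of over 35% in size.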 To be noted: purified USP1/UAF1, Ub-rhodamine cleavage fluorescence; series mostly up to 54.9 µM. In a few lines:
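Deubiquitinase activity followed as kinetic rhodamine fluorescence release from 150 nM Ub-Rho. 1 nM USP1/UAF1 with compound, after 15 min room-temperature preincubation, in HEPES pH 7.8 buffer containing TCEP, EDTA, BSA and Tween-20.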

In experiment [16] the target is Cytochrome P450 2D6 (Homo sapiens) (UniProt P10635). The experiment can be described thus: qHTS Assay for Inhibitors and Substrates of Cytochrome P450 2D6 (AID 891). Further: potency means the concentration at half of the fitted maximal effect; nearly all actives have a fitted effect of over 60% in size. Conditions: recombinant CYP2D6, luciferin-ME EGE luminescence; series mostly up to 57.1 µM. In a few lines: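 Human CYP2D6 (5 nM) with 30 uM Luciferin-ME EGE (at Km) in 100 mM KPO4, compound preincubated 10 min, then NADPH regeneration system for 60 min at room temperature. Luciferin read by luminescence; normalized to 1.43 uM quinidine.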

The target of experiment [17] is Cytochrome P450 2C9 (Homo sapiens) (UniProt P11712). The experiment can be described thus: qHTS Assay for Inhibitors and Substrates of Cytochrome P450 2C9 (AID 883). Further: potency means the concentration at half of the fitted maximal effect; nearly all actives have a fitted effect of over 60% in size. Conditions: recombinant CYP2C9, luciferin-H luminescence, 60 min; series mostly up to 57.1 µM. In a few lines:
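Signal: luciferase luminescence reporting luciferin produced by CYP2C9. Conditions: 10nM enzyme, Luciferin-H 100uM at KM, 25mM KPO4, 37C, 60 min NADPH-driven reaction. Reference: 57uM sulphaphenazole as 100% inhibition.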

The target in experiment [18] is Cytochrome P450 3A4 (Homo sapiens) (UniProt P08684). The experiment can be described thus: qHTS Assay for Inhibitors and Substrates of Cytochrome P450 3A4 (AID 884). Further: potency means the concentration at half of the fitted maximal effect; nearly all actives have a fitted effect of over 50% in size. Conditions: recombinant CYP3A4, Luciferin-PPXE luminescence; series mostly up to 57.1 µM. In a few lines: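 20 nM human CYP3A4 with 25 uM Luciferin-PPXE (at KM) in 200 mM KPO4, preincubated 10 min with compound; NADPH regeneration started a 60 min RT reaction. Luciferin detected by luminescence, normalized to 57 uM ketoconazole as full inhibition.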

Where [19] appears, read: measured here: cell count channel max response.
Where [20] appears, read: measured here: lipid channel max response.

Inconclusive results are not listed. Active and inactive are the calls of the source. Unless noted, the call rests on the fitted dose curve; in most records, active means well fitted curve in the direction sought with a large enough effect; inconclusive means small, poorly fitted or top-dose-only effect, or another doubt; inactive means no such curve, though single readings can be large; an effect the other way counts as inactive or inconclusive. A value given as a limit tells only on which side of the number the result lay.

Chain of Lysosomal acid glucosylceramidase (Homo sapiens) (P04062 whole entry, looked up): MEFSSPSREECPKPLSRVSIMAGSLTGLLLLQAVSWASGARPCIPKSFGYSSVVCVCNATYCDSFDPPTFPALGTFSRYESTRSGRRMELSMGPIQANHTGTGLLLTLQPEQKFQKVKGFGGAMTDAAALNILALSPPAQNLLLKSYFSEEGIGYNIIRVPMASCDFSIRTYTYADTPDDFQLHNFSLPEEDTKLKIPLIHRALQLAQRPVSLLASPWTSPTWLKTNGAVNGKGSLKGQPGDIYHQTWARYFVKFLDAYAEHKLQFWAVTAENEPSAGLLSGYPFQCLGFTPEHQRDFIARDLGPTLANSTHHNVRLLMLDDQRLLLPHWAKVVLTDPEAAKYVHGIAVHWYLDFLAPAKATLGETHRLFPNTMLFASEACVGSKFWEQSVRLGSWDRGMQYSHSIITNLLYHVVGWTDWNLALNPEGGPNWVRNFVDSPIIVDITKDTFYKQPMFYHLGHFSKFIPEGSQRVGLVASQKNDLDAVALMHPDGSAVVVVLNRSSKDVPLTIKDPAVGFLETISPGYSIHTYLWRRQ
Chain of Cytochrome P450 1A2 (Homo sapiens) (P05177 whole entry, looked up): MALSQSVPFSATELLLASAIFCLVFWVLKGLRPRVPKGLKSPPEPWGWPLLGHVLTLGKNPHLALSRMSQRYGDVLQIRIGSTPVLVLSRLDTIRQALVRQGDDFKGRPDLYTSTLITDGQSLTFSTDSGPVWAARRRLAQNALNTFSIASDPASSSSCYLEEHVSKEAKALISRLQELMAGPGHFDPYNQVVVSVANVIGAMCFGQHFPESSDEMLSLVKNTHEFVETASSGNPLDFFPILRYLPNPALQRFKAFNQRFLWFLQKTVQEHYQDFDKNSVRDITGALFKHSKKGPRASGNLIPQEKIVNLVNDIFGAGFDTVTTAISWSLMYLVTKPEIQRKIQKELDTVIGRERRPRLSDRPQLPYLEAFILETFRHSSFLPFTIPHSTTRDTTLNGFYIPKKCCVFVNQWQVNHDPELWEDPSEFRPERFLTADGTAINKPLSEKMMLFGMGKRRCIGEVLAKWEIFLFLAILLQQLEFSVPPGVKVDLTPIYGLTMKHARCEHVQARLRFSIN
Chain of Glucocorticoid receptor (Homo sapiens) (P04150 whole entry, looked up): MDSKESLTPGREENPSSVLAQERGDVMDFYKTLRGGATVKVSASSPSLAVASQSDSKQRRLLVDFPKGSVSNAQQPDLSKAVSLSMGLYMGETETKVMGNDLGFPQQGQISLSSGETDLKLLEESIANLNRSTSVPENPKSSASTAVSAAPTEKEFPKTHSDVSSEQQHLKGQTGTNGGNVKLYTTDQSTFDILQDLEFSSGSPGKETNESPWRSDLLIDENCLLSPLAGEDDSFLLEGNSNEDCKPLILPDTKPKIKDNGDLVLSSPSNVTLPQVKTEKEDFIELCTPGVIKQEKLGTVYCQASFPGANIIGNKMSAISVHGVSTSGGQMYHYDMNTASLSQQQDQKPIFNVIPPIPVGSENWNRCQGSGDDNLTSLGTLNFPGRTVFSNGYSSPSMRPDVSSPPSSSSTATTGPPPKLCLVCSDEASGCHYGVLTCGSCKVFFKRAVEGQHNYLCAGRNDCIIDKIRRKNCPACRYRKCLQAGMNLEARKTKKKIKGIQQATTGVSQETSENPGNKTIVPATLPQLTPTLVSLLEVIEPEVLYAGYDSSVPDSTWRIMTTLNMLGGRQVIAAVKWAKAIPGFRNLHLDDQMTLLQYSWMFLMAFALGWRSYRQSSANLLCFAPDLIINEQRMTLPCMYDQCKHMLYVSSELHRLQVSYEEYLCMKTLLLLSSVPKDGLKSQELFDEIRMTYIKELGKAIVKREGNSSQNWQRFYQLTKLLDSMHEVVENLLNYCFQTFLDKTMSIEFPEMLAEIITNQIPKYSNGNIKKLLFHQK
Chain of 3',5'-cyclic-AMP phosphodiesterase 4B (Homo sapiens) (Q07343 whole entry, looked up): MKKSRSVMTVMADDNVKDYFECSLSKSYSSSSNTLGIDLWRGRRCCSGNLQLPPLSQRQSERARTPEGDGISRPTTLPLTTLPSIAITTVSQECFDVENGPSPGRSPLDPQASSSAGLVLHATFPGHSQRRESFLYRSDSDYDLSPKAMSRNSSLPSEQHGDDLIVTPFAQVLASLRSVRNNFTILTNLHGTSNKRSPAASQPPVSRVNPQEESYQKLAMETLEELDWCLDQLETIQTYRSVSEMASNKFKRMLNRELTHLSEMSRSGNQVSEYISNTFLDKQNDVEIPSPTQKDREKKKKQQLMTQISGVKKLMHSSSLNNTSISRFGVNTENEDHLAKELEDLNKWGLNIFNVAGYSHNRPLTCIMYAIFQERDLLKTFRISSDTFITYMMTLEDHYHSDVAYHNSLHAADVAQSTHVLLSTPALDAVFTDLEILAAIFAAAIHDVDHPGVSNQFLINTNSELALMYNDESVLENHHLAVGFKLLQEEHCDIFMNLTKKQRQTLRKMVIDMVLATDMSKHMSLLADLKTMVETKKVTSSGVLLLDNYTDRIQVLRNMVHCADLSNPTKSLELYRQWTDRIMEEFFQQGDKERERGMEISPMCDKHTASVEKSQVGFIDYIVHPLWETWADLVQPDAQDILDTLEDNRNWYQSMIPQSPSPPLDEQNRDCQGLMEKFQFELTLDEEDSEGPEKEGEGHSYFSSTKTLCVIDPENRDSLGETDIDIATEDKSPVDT
Chain of Cytochrome P450 3A4 (Homo sapiens) (P08684 whole entry, looked up): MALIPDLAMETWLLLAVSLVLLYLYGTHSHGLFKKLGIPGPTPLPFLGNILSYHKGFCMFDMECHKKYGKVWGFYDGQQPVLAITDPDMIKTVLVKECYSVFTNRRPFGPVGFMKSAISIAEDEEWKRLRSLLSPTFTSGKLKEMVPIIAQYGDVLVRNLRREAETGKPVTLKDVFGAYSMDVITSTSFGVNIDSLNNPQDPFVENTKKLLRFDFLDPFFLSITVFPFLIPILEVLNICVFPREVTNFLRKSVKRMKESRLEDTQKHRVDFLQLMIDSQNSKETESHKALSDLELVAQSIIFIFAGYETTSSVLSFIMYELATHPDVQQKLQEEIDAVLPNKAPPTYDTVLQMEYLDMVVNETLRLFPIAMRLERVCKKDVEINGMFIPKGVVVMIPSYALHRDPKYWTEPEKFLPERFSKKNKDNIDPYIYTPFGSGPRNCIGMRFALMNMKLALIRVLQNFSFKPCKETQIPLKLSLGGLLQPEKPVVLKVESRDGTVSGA
Chain of Ubiquitin carboxyl-terminal hydrolase 1 (Homo sapiens) (O94782 whole entry, looked up): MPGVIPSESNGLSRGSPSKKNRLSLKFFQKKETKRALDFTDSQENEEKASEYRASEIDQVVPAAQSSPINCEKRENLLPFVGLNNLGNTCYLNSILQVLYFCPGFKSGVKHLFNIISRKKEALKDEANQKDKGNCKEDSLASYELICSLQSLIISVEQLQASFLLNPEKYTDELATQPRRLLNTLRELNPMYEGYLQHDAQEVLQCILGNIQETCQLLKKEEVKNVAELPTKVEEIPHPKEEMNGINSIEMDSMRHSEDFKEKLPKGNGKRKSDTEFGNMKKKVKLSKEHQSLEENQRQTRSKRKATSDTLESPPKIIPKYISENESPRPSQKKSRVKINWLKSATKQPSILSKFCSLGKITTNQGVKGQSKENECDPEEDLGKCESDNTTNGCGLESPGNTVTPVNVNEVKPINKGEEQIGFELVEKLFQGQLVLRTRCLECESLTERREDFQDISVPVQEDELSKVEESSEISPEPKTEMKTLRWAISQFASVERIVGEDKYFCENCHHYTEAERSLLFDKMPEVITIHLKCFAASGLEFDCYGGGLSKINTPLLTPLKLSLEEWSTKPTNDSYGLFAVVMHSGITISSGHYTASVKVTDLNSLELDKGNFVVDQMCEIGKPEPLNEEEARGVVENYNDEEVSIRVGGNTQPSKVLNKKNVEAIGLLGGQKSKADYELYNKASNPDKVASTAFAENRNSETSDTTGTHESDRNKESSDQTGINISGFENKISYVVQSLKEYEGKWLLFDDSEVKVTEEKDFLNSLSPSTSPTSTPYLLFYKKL
Chain of Cytochrome P450 2D6 (Homo sapiens) (P10635 whole entry, looked up): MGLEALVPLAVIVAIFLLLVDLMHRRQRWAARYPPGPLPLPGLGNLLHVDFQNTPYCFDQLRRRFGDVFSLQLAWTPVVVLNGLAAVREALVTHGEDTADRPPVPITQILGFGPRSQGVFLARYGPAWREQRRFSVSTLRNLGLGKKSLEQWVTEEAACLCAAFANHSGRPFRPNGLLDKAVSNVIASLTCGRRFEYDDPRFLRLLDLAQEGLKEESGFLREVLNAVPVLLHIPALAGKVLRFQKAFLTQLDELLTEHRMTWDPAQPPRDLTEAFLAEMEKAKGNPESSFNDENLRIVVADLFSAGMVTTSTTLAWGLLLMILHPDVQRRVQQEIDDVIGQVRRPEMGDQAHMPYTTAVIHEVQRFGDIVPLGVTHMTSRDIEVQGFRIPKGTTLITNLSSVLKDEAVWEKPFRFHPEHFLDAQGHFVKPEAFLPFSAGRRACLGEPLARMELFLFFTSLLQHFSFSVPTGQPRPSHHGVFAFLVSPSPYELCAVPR
Chain of Cytochrome P450 2C19 (Homo sapiens) (P33261 whole entry, looked up): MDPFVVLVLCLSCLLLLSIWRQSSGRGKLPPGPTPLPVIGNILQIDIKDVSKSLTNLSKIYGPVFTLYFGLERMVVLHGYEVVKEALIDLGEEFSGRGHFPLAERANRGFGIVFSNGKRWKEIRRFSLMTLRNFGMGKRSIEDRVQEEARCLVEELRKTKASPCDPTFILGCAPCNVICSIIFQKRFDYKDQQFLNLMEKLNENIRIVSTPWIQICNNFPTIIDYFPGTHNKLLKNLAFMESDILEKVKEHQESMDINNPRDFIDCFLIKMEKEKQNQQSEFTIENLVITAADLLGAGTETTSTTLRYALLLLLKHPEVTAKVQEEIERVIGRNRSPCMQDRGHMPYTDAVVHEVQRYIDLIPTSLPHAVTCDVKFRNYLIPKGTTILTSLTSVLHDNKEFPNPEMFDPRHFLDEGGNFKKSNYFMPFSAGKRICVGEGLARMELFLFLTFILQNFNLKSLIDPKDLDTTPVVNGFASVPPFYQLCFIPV

`COc1ccc(-n2c(=O)c(-c3cccs3)nc3cnc(N4CCNCC4)nc32)cc1`: the Potency is > 11.4 µM (inactive) in experiment [1], 5.01 µM (active) in experiment [2], > 9.22 µM (inactive) in [3] and > 46 µM (inactive) in experiment [4]. In addition, the Potency entry in experiment [5], in experiment [6] and in experiment [7] was “inactive” throughout. Moreover, in experiment [8], the activity change, negative = inhibition was 2.69% (inactive). Also, the max response in experiment [8] (setting [19]) was 3.53%; in experiment [8] (setting [20]) it was 6.61%. In experiment [9], the result was inactive.

As to `Cc1noc(C)c1-c1ccc2ncnc(NCc3ccccc3)c2c1`, the Potency in experiment [1] is > 11.4 µM (inactive); in experiment [2] it was 3.16 µM (active); in experiment [3], > 46 µM (inactive); in experiment [4], > 46 µM (inactive); in [10] it was 7.94 µM (active); in [12], 3.16 µM (active). Further, the Potency entry in experiment [5], in experiment [7] and in experiment [11] was “inactive” throughout. Besides, the result in experiment [13] and in [9] was inactive. Also, the activity change, negative = inhibition in experiment [8] was -0.127% (inactive). Moreover, the max response in experiment [8] (setting [19]) is -0.875%; in [8] (setting [20]) it was -2.04%.

Consider `Cc1cccc(CNc2nc(-c3c(C)noc3C)nc3ccccc23)c1`, for which the Potency in experiment [1] is > 11.4 µM (inactive); in experiment [3], > 46 µM (inactive); in [4] it was > 46 µM (inactive). In addition, in [14], the activity, negative = inhibition is -28.8% (inactive). For the same compound, the Potency result in [5] and in experiment [11] was “inactive” throughout. Also, the call in experiment [13] and in experiment [9] was inactive. In addition, the activity change, negative = inhibition in experiment [8] was 11.8% (inactive). Moreover, the max response in experiment [8] (setting [19]) is -6.95%; in [8] (setting [20]), 4.27%.

Turning to `Cc1noc(C)c1-c1ccc2ncnc(NC3CC3)c2c1`, the Potency in experiment [1] was > 11.4 µM (inactive); in experiment [3] it was > 46 µM (inactive); in experiment [4] it was > 46 µM (inactive). Besides, the Potency entry in [5], in experiment [6], in experiment [11] and in [15] was “inactive” throughout. Besides, the call in [13] and in experiment [9] was inactive. For the same compound, in experiment [8], the activity change, negative = inhibition is -8.16% (inactive). In addition, the max response in [8] (setting [19]) was -21.4%; in [8] (setting [20]) it was -28.4%.

As to `O=C(c1ccco1)N1CCC[C@@]2(CCN(C(c3ccccc3)c3ccccc3)C2)C1`, the Potency in experiment [1] was > 11.4 µM (inactive); in [2] it was 25.1 µM (active); in experiment [4], > 46 µM (inactive); in experiment [16] it was 3.16 µM (active). The activity, negative = inhibition in experiment [14] was 3.09% (inactive). Moreover, the Potency result in [5], in experiment [6] and in experiment [7] was “inactive” each time. In [8], the activity change, negative = inhibition was -15.2% (inactive). Besides, the max response in [8] (setting [19]) was -10.5%; in [8] (setting [20]) it was -26.4%. The outcome in [9] was inactive.

Turning to `O=S(=O)(c1ccccc1)N1CCC[C@@]2(CCN(Cc3cc(C(F)(F)F)cc(C(F)(F)F)c3)C2)C1`, the figures for the Potency in [1] and in experiment [4] were > 11.4 µM (inactive) and > 46 µM (inactive), respectively. For the same compound, the Potency result in experiment [2], in experiment [5] and in experiment [6] was “inactive” each time. Moreover, the activity change, negative = inhibition in [8] is 4.5% (inactive). The max response in experiment [8] (setting [19]) was 17.1%; in [8] (setting [20]), 25.2%. For the same compound, the outcome in experiment [9] was inactive.

Turning to `N#Cc1cccc(NC(=O)N2CCCC3(CCN(C(=O)c4ccco4)CC3)C2)c1`, the Potency is > 11.4 µM (inactive) in [1]; 15.8 µM (active) in experiment [2]; > 46 µM (inactive) in experiment [4]; 3.98 µM (active) in experiment [17]; 5.01 µM (active) in experiment [18]. For the same compound, the activity, negative = inhibition in experiment [14] was -1.77% (inactive). The Potency entry in experiment [5], in experiment [6] and in experiment [7] was “inactive” throughout. The activity change, negative = inhibition in experiment [8] was 7.75% (inactive). For the same compound, the max response in experiment [8] (setting [19]) stood at 5.8%; in experiment [8] (setting [20]) it was 16.6%. Also, the result in experiment [9] was inactive.
